ELG1 genotoxic = genotoxicity induction in ELG1-luciferase HEK293T cells. HEK293T ELG1-luciferase reporter, luminescence, 16 h. Potency, µM (highest dose often 46 µM), usual class: activators. actives 1.3% (n = 330,000); also: nearly all actives have a fitted effect of over 60% in size
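After overnight (16 hr) compound treatment at 37 °C, ELG1-luciferase HEK293T cells were lysed with ONE-Glo; luminescence quantified 30 min later at room temperature.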
SMN2 splice enh = SMN2 splice variant enhancement. AID 1458. HEK293 SMN2-luciferase splicing reporter, luminescence, 30-36 h. Potency, µM (series often up to 46.1 µM), most hits filed as activators. actives 2.8% (n = 210,000); also: nearly all actives have a fitted effect of over 55% in size
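HEK293 cells carry an SMN2 minigene-luciferase reporter in which exon 7 inclusion puts luciferase in frame. Cells were seeded at 2000 cells/well, attached for 10-12 hours, then exposed to compounds for 30-36 hours at 37C before ONE-Glo luminescence.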
NPC1 prom act = activates the NPC1 promoter; AID 485313; actives 2.4% (n = 320,000); Potency, µM (titrated, usually from 9.22 µM), hits mostly activators; Huh7 NPC1 promoter luciferase reporter, 24 h; also: nearly all actives have a fitted effect of over 60% in size
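Luciferase expression driven by the NPC1 promoter was measured in stably transfected Huh7 cells after a 24 h compound incubation, using a luciferase reagent and a luminescence read.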
FLuc modulator = firefly luciferase modulation, counter-screen for miR-21 project; P08659; purified FLuc, Km substrates, luminescence inhibition; Potency, µM (highest dose often 57.5 µM), hits mostly inhibitors; actives 6.9% (n = 360,000); also: nearly all actives have a fitted effect of over 55% in size
Target sequence (P08659 whole entry, looked up): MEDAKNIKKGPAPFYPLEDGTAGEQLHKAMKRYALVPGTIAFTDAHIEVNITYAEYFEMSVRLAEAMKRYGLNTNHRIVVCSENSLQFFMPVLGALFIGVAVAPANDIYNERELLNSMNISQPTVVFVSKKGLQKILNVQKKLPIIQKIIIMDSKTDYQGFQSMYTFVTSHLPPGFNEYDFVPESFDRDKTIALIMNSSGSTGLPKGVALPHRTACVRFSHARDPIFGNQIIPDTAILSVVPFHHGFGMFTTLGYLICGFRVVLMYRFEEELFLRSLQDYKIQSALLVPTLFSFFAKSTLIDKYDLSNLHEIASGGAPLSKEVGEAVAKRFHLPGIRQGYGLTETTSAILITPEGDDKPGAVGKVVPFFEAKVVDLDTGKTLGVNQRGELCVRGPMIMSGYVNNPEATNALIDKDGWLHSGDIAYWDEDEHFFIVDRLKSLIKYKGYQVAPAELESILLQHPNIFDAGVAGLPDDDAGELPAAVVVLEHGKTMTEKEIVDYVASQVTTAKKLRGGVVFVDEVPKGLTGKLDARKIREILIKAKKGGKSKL
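Biochemical qHTS of compounds, final roughly 60 µM downward over six points, against 10 nM purified firefly luciferase using Km concentrations of substrates (10 uM D-luciferin, 10 uM ATP) in Tris acetate pH 7.5 buffer; luminescence output.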
Rab9 prom act = Rab9 promoter activation; Huh7 Rab9 promoter-luciferase reporter, luminescence, 24 h; Potency, µM (series often up to 9.22 µM), most hits filed as activators; actives 2.8% (n = 320,000); AID 485297; also: nearly all actives have a fitted effect of over 60% in size
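Promoter activation is measured as luciferase luminescence in Huh7 cells stably transfected with a Rab9 promoter–luciferase construct, following 24 h compound exposure at 37 °C and 10 min reagent incubation at ambient temperature.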
Each line names hits and unclear results; the compound was inactive in the other large screens. The list is not random: actives were taken first. Their share in the collection is about 7.5%. Calls follow the shape of the dose curve; as a rule, active = well fitted curve in the direction sought with a large enough effect; inconclusive = small, poorly fitted or top-dose-only effect, or another doubt; inactive = no such curve, though single readings can be large; an effect the other way counts as inactive or inconclusive.

CCOC(=O)C(=O)N=Nc1c(O)n(C)c2ccccc12	none (no result: SMN2 splice enh)
CC(=Nc1ccc(Br)cc1)c1sc2ccccc2c1O	ELG1 genotoxic 3.7µM, NPC1 prom act 3.2µM, FLuc modulator 1.3µM, Rab9 prom act 3.2µM (no result: SMN2 splice enh)
CCOC(=O)[C@H]1[C@H]2COc3ccccc3[C@@H]2N2C(=O)c3cc(F)ccc3NC(=O)[C@@]12C	none (no result: SMN2 splice enh)
COc1ccccc1NC(=O)c1ccccc1-c1nc(-c2ccccc2OC)no1	FLuc modulator 11µM
COc1ccc2cnn(-c3ccc(C)cc3)c(=O)c2c1OC	ELG1 genotoxic 14.6µM, NPC1 prom act inconclusive, FLuc modulator 23.9µM, Rab9 prom act inconclusive
CCN(CC)CCCNc1cc(-c2ccccc2)nc(C)n1	none (no result: ELG1 genotoxic, SMN2 splice enh, NPC1 prom act, Rab9 prom act)
CCCCC(=O)OCc1nc(N)nc(Nc2ccccc2C)n1	ELG1 genotoxic inconclusive, FLuc modulator 19µM
COCc1cc(=O)n2c(-c3ccccc3OC)n[nH]c2n1	none
Cc1cc(NS(=O)(=O)c2ccc(NS(=O)(=O)c3ccc(Br)cc3)cc2)no1	none (no result: SMN2 splice enh)
Cc1cc(=O)n(-c2ccc3ccccc3n2)[nH]1	ELG1 genotoxic inconclusive, FLuc modulator inconclusive
Cc1ccc(-c2csc(NC(=O)c3c(C)noc3C)n2)cc1	none (no result: SMN2 splice enh, FLuc modulator)
COc1ccc(C(C)=O)cc1COC(=O)C1CCN(C(=O)c2ccc(Cl)cc2)CC1	none (no result: SMN2 splice enh, NPC1 prom act, FLuc modulator, Rab9 prom act)
C(=N\N(c1ccccc1)c1ccccc1)/c1ccc2c(c1)OCO2	none
O=C(Nc1ccc(F)cc1)N(Cc1cccs1)Cc1cc2cc3c(cc2[nH]c1=O)OCO3	none
C[C@H](CO)N1C[C@H](C)[C@@H](CN(C)C(=O)Nc2ccc(C(F)(F)F)cc2)Oc2c(cccc2N(C)C)C1=O	none (no result: SMN2 splice enh, NPC1 prom act, FLuc modulator, Rab9 prom act)
Cc1nc(-c2ccccc2)cc(=O)[nH]1	none
O=C(NCc1ccco1)c1cccc(F)c1	none (no result: ELG1 genotoxic, NPC1 prom act, Rab9 prom act)
CCNC(=S)N/N=C/c1cc(C)n(-c2ccc(Cl)cc2)c1C	ELG1 genotoxic inconclusive, SMN2 splice enh 17.8µM, NPC1 prom act inconclusive, FLuc modulator 16.9µM, Rab9 prom act inconclusive
Nc1c(Br)cc2oc(-c3ccccc3)nc2c1Br	ELG1 genotoxic inconclusive, SMN2 splice enh 13µM, FLuc modulator 2.1µM, Rab9 prom act inconclusive
CCc1ccc(NC(=O)CCc2nnc3ccc(N4CCC5(CC4)OCCO5)nn23)cc1	none (no result: SMN2 splice enh)
O=C1C(Cc2ccc(Br)cc2)SC(=Nc2ccccc2)N1c1ccccc1 (stereo not given)	none
CC(CNC(=O)c1ccc2c(c1)nc1n2CCCCC1)c1ccccc1 (stereo not given)	FLuc modulator 21.3µM (no result: ELG1 genotoxic, SMN2 splice enh, NPC1 prom act, Rab9 prom act)
Cc1ccccc1OCc1nnc(SCC(=O)NC2CCCCC2)o1	none (no result: SMN2 splice enh)
O=C(c1cccc(Br)c1)c1coc2ccc(O)cc12	ELG1 genotoxic inconclusive, NPC1 prom act inconclusive, FLuc modulator 3µM, Rab9 prom act inconclusive (no result: SMN2 splice enh)
COc1ccc(-c2csc(COC(=O)C(C)(C)C)n2)cc1	FLuc modulator 2.4µM, Rab9 prom act inconclusive (no result: SMN2 splice enh)
CCCCNC(=O)c1cc2ccccc2s1	FLuc modulator 17µM, Rab9 prom act inconclusive
CCc1nn2c(=O)cc(COC(=O)c3cc(Cl)c(OC)c(OC)c3)nc2s1	none (no result: SMN2 splice enh)
CC(C)(C)c1ccc(C(=O)Nc2cnccn2)cc1	ELG1 genotoxic 0.65µM, SMN2 splice enh 28µM, NPC1 prom act 1.8µM, FLuc modulator 1.3µM, Rab9 prom act 0.56µM
Brc1ccc(N/N=C(/N=Nc2nn[nH]n2)c2ccccc2)cc1	FLuc modulator 19µM
Cc1nn2c(-c3ccco3)ccnc2c1-c1ccc(Br)cc1	FLuc modulator 9.53µM (no result: ELG1 genotoxic, NPC1 prom act, Rab9 prom act)
Cc1ccc(/C(N)=N/OC(=O)c2ccc3ccccc3c2)cc1	ELG1 genotoxic inconclusive, NPC1 prom act inconclusive, FLuc modulator 6.75µM, Rab9 prom act inconclusive (no result: SMN2 splice enh)
COc1ccc(C(=O)O/N=C(\N)c2ccccc2)c(OC)c1	ELG1 genotoxic inconclusive, SMN2 splice enh 3.2µM, NPC1 prom act 3.2µM, FLuc modulator 1.7µM, Rab9 prom act inconclusive
O=C(Nc1cc(=O)c2ccccc2o1)N1CCOCC1	none
O=S(=O)(Nc1nc2ccccc2[nH]1)c1ccc(Cl)cc1	none
Cc1cc(C)n(-c2ccc(NC(=O)C3CCCCN3C(=O)c3ccoc3C)cc2)n1 (stereo not given)	none (no result: SMN2 splice enh)
Cc1cccc2cc(/C=N/Nc3ccc(C(=O)O)cc3)c(Cl)nc12	ELG1 genotoxic 5.17µM, NPC1 prom act 0.398µM, FLuc modulator 0.675µM, Rab9 prom act 0.398µM (no result: SMN2 splice enh)
